Hits are enriched below; roughly 4.7% of the tested compounds scored in any of these assays.
PfHsp90 set2: growth inhibition of yeast expressing Plasmodium Hsp90; inhibition, % at 9.4 µM; hit rate 0.32% among 310,000; S. cerevisiae expressing PfHsp90, BacTiter-Glo ATP, 48 h; yeast lacking PDR1 and PDR3 efflux regulators;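 active means every replicate shows inhibition above about 80%, whatever the replicate mean, limit read from the data; inconclusive means mean inhibition reaches the set limit but some replicate falls short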;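 further: 0% = DMSO neutral controls and 100% = 20 µM radicicol positive controls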
SKKanGAS inh: blocks kanamycin growth of S. pyogenes SKKanGAS strain. inhibition, % at 7.5 µM. hit rate 1.3% among 300,000. BacTiter-Glo, 6 h;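 active means mean replicate score, as percent of positive control median, at least 50; inconclusive means mean below 50 but one replicate at or above 50; inactive means mean and every replicate below 50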;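 further: strain carries kanamycin resistance gene driven by streptokinase promoter and grows in 40 µg/ml kanamycin; loss of luminescence reflects streptokinase promoter inhibition or plain growth inhibition; 0% = median of DMSO wells and 100% = positive control at its reference dose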
TIM10 inh: growth inhibitors of TIM10 yeast strain | S. cerevisiae TIM10 strain growth, BacTiter-Glo luminescence, 24 h | inhibition, % at 10 µM | hit rate 1.4% among 330,000 | AID 463195;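 active means inhibition of 40% or more at the single tested concentration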;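 further: wild-type TIM10 isogenic control strain grown at permissive 25 °C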
tim23-1 inh: tim23-1 yeast growth inhibition | S. cerevisiae tim23-1 growth, BacTiter-Glo luminescence, 24 h | inhibition, % at 20 µM | hit rate 1.3% among 330,000 | AID 463212;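 active means growth inhibition of the mutant yeast at or above 50%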;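 further: temperature-sensitive mutant grown at 25 °C; plate controls were DMSO-treated mutant yeast for no effect and medium wells lacking yeast for full effect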
tim10-1 inh: inhibits growth of tim10-1 mutant yeast; S. cerevisiae tim10-1 ts strain growth, BacTiter-Glo, 24 h; inhibition, % at 20 µM; hit rate 2.2% among 330,000;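 active means inhibition of at least 40%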;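 further: mutant grown at 25 °C; 0% = DMSO wells with yeast and 100% = wells holding no yeast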
Calb FLC: affects C. albicans growth with fluconazole. C. albicans CaCi-2 (fluconazole-resistant clinical isolate) + fluconazole, Alamar Blue growth, 48 h. growth inhibition, % (concentration not given with the values). hit rate 0.57% among 300,000. AID 1979;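 active means growth inhibition above about 58% in most replicates, limit read from the data, passing the limit was not always enough; inconclusive means exactly half the replicates above a set limit; inactive means most replicates below a set limit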;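 further: all wells also contain fluconazole at 8 µg/ml as a sub-toxic cotreatment; 0% = median of DMSO wells and 100% = median of geldanamycin control wells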
An asterisk follows results filed as active; ? = inconclusive; · = no result given.

SMILES	PfHsp90 set2	SKKanGAS inh	TIM10 inh	tim23-1 inh	tim10-1 inh	Calb FLC
COc1ccc(-c2ccc(=O)n(CC(=O)NCC3COCCO3)n2)cc1 (stereo unspecified)	0	-6	-11	-13	-23	-1
Cc1ccccc1NC(=O)CSc1nnc(-c2ccccc2)n1-c1ccccc1	-16	-6	5	10	11	-9
Cc1cnc(=O)[nH]c1SCc1cccc([N+](=O)[O-])c1	-35	-3	7	4	-10	23
CCOc1ccccc1C(=O)N/N=C/c1ccoc1	-8	·	2	0	6	104*
COc1ccc(CCn2c(C)cc3c(c2=O)C(c2ccc4c(c2)OCO4)C(C#N)=C(N)O3)cc1OC (stereo unspecified)	-14	20	11	7	-6	109*
CCCn1nc(C(=O)Nc2ccc(N3CCOCC3)cc2)c2ccccc2c1=O	1	·	-8	4	-5	·
Cc1[nH]c2ccccc2c1C(c1ccccn1)c1c(C)[nH]c2ccccc12	-12	72*	6	2	14	2
CCCCn1c(=O)c(CCC(=O)OCC(=O)NCc2ccc(OC)c(OC)c2)nc2ccccc21	-22	8	15	15	10	77*
O=C(Nc1ccc(NC(=O)c2cccs2)cc1)c1cccs1	10	-1	-7	-3	-45	?
Oc1c(Cl)cc(Cl)c2cccnc12	107*	87*	·	·	·	?
Cc1ccc2oc(-c3cccc(NC(=O)Cn4cnc5c(=O)n(C)c(=O)n(C)c54)c3)nc2c1	·	28	3	16	0	122*
COc1ccc(-c2n[nH]c(C)c2-c2ccc(Cl)cc2)c(O)c1	-17	68*	-1	36	30	-3
O=c1c2ccccc2sn1-c1cc(S(=O)(=O)N2CCOCC2)ccc1N1CCOCC1	-32	76*	7	17	-1	-1
O=C(c1ccco1)N1CCN(S(=O)(=O)c2cccc(Cl)c2)CC1	-12	3	-3	19	14	1
CC(C)C[C@H](NC(=O)c1[nH]cnc1C(=O)N[C@H](C)c1ccccc1)C(=O)OCc1ccccc1	-7	73*	-2	12	12	-5
C=C(C)Cc1c(C)c(C#N)c2[nH]c3ccccc3n2c1=O	-31	14	28	44	32	-2
N#C/C(=C\c1ccc(OCCN2CCOCC2)cc1)C(=O)Nc1ccc(S(N)(=O)=O)cc1	5	3	-1	13	4	-8
C#CCOC(=O)CCCC(=O)NCCCCCCCC	-7	-14	8	24	3	109*
COc1cc(/C=C/C(=O)OCC(=O)Nc2c(C)n(C)n(-c3ccccc3)c2=O)ccc1O	5	-3	25	3	-9	32
COc1cc(/C=N/N=C2\CC3CCC2(C)C3(C)C)ccc1O (stereo unspecified)	-23	0	4	20	33	56
Cc1c(CCOC(=O)C23CC4(C)CC(C)(CC(C)(C4)C2)C3)sc[n+]1CC(=O)c1ccccc1	-21	30	11	20	28	113*
Cc1c(C(=O)OCC(=O)Nc2cccc(S(N)(=O)=O)c2)oc2c1ccc1ccccc12	-15	66*	-7	4	8	6
COc1ccccc1NC(=S)N=Nc1c(O)[nH]c2ccc(Br)cc12	23	93*	12	9	12	34
CC(C)OC(=O)c1c2nc3ccccc3nc2n2c1[nH]c(=O)c1ccccc12	·	55*	8	32	23	-7
CCOC(=O)C1CCN(C2=C(NS(=O)(=O)c3ccc(Cl)cc3)C(=O)c3ccccc3C2=O)CC1	1	52*	7	37	19	12
SMILES	PfHsp90 set2	SKKanGAS inh	TIM10 inh	tim23-1 inh	tim10-1 inh	Calb FLC
Cc1nc2ccccc2c(=O)n1NC(=O)/C=C/c1ccccc1	-11	2	12	-1	20	-18
CC1CCCN(S(=O)(=O)c2cc3c4c(c2)C(C)C(=O)N4CCC3)C1 (stereo unspecified)	-16	3	5	0	6	15
Cc1ccc(N2C(=O)CC(Cc3ccc(Cl)cc3)C2=O)cc1 (stereo unspecified)	27	-2	9	37	12	-10
Cc1ccc(Cn2c(O)c(N=O)c3ccccc32)cc1	16	10	16	26	31	-6
COc1ccc(OC)c(NC(=O)C(=O)/C=C(\O)c2cc(OC)ccc2OC)c1	·	3	18	-13	22	104*
CCOc1cc(NC(=O)C(C)C)c(OCC)cc1NC(=O)Nc1ccccc1	-14	-6	7	-2	-21	8
CC(OC(=O)CNS(=O)(=O)c1ccc2ccccc2c1)C(=O)N(C)c1ccccc1 (stereo unspecified)	0	-7	16	24	21	16
COc1ccc(NC(=S)Nc2ccc3snnc3c2)cc1	109*	3	0	-21	24	4
CCCn1c(N)c(C(=O)COC(=O)c2c(C)noc2C)c(=O)n(C)c1=O	-20	-4	7	10	1	100*
CC1(C(=O)OCC(=O)Nc2nnc(-c3ccccc3)o2)CC1(Cl)Cl (stereo unspecified)	-7	73*	-2	7	-8	-2
CCSCc1nnc(SCC(=O)Nc2ccc(OC)cc2)n1C	0	0	-11	19	19	-10
CC1=C[C@H](C)[C@H](c2c(F)cccc2Cl)CC1=O	14	-4	-2	7	-19	-3
COc1ccc(CC(=O)NC(C)c2ccc(S(N)(=O)=O)cc2)cc1S(=O)(=O)N1CCOCC1 (stereo unspecified)	9	2	3	8	2	-5
CCCN1CCc2c(sc(NC(=O)c3ccc(S(=O)(=O)N4CCN(C(=O)OCC)CC4)cc3)c2C(N)=O)C1	-4	57*	2	6	3	1
CC(C)(C)NC(=O)NC(=O)CN1CCCc2ccccc21	-2	·	3	10	-3	114*
O=C(N/N=C/c1ccc([N+](=O)[O-])cc1)c1ccc(NS(=O)(=O)c2cccs2)cc1	·	·	2	2	-4	·
CCC(C)c1ccc(C(C)NC(=S)NC2CCCCC2)cc1 (stereo unspecified)	-94	50*	13	35	23	-6
CC12CCC(C/C1=N\N=C1\NC(=O)/C(=C\c3cccc(Br)c3)S1)C2(C)C (stereo unspecified)	5	104*	16	19	-5	2
CS/C(=N\S(=O)(=O)c1cccs1)Nc1ccc(Cl)cc1	19	3	4	38	12	85*
CCCN1CCN(C(=O)c2oc3ccccc3c2NC(=O)C2CC2)CC1	-12	0	5	-5	-1	-4
CCOC(=O)c1cc2cc(OCc3ccccc3)ccc2nc1C	118*	0	0	-40	-74	22
